FadD28 FP inh: inhibitors of FadD28 bisubstrate probe binding, primary screen, biochemical, fluorescence polarization, single point; Mycobacterium tuberculosis FadD28 fatty-acid-AMP ligase; inhibition, % at 12.5 µM; actives 0.22% (n = 360,000); in the data active means inhibition above about 8.5%, passing the limit was not always enough
Mtb FBA inh: Mtb FBA enzyme inhibitors, primary screen, biochemical, fluorescence, strain H37Rv; Fructose-bisphosphate aldolase (Mycobacterium tuberculosis (strain ATCC 25618 / H37Rv)), …; purified M. tuberculosis FBA, fluorescence read-out; inhibition, % at 1 µM; actives 2.3% (n = 360,000); in the data active means inhibition above about 27%;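 further: 0% = vehicle and 100% = reference inhibitor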
Target sequence (P9WQA3 whole entry, looked up): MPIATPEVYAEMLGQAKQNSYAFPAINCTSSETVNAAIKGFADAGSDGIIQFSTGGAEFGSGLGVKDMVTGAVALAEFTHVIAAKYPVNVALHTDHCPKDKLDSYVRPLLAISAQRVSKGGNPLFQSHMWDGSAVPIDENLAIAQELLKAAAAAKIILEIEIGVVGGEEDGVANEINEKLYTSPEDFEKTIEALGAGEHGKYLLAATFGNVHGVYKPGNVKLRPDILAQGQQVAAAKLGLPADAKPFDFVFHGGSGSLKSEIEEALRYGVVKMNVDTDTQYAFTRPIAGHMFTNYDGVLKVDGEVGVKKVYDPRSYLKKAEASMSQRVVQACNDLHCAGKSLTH
GDH-TPI inh: GDH-TPI coupling enzyme inhibitors, primary screen, artefact control for M. tuberculosis FBA inhibitor project, biochemical, absorbance, full deck; GDH-TPI coupled enzyme counterscreen, NADH absorbance; inhibition, % at 4.8 µM; actives 1.2% (n = 360,000); AID 588335, 2011; in the data active means inhibition above about 30%;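 further: 0% = DMSO wells and 100% = wells lacking the enzyme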
BioA inh: M. tuberculosis BioA enzyme inhibitors, primary screen, biochemical, plate reader, single point, HTS; actives 0.096% (n = 360,000); inhibition, % at 9.99 µM; purified M. tuberculosis BioA enzyme; in the data active means inhibition above about 40%
SARS 3CLpro inh: SARS-CoV 3CLpro protease inhibitors, primary screen, biochemical, quenched FRET; recombinant SARS-CoV 3CLpro, quenched FRET peptide cleavage; actives 0.14% (n = 290,000); AID 1706, 2009; inhibition, % at 6 µM; in the data active means inhibition above about 12%
Active calls of the source: *; . = no result shown; + = active, no number. Hits are enriched below; roughly 3.1% of the tested compounds scored in any of these assays.

SMILES	FadD28 FP inh	Mtb FBA inh	GDH-TPI inh	BioA inh	SARS 3CLpro inh
COc1ccc(-c2nc3c(=O)n(C)c(=O)[nH]c3n2CCc2ccccc2)cc1	-3	184*	8	1	-5
COc1ccc(OC)c2c1sc(=NC(=O)c1ccco1)n2C	-2	0	34*	-4	3
CC(C)NC(=O)Nc1ccc2c(c1)CC(=O)N([C@@H](C)CO)C[C@@H](C)[C@@H](CN(C)S(=O)(=O)c1cn(C)cn1)O2	.	.	.	-2	.
CCOc1ccc(/C=N/NC(=O)c2cc(-c3ccccc3)nc3ccccc23)cc1O	-1	0	15	1	5
O=C1C=CC(=O)C2C1C1(Cl)C(Cl)=C(Cl)C2(Cl)C1(Cl)Cl (stereo not given)	37*	-3	-4	9	.
Brc1cc2c(cc1/C=N/Nc1nc(N3CCCC3)nc(N3CCOCC3)n1)OCO2	0	-4	32*	0	5
O=C(NC1CC1)c1cccc(-c2cncc3nccn23)c1	-4	185*	16	1	.
CCOC(=O)N/N=C(C)/C=C/c1ccco1	0	4	23	-5	4
CC1=CC=CN2C1=NC(=O)CC2(C)C(=O)N(CC(=O)NC1CCCC1)c1cc(C)cc(C)c1 (stereo not given)	0	174*	7	.	-4
COc1ccccc1CCC(=O)Nc1ccc2c(c1)c(=O)n(C)n2C	-4	189*	8	0	.
C[C@H](CO)N1C[C@H](C)[C@H](CN(C)C(=O)Nc2cccc3ccccc23)Oc2ccc(NC(=O)Cn3cnnn3)cc2C1=O	.	.	.	2	.
Cn1cc(Br)c(C(=O)N/N=C/c2cc3ccccc3nc2Cl)n1	-1	4	31*	-2	-1
O=C(/C=C/NCc1cccnc1)C(F)(F)C(F)(F)F	0	1	8	-8	-5
CC(C)CC(c1nc2ccccc2[nH]1)n1c(-c2ccccc2Br)nc2ccccc21 (stereo not given)	-2	0	.	1	.
CCS(=O)(=O)Nc1ccc(C(=O)CC2(O)C(=O)Nc3ccccc32)cc1 (stereo not given)	-2	-2	39*	-2	-5
O=C(Nc1nc2cc3c(cc2s1)OCCO3)c1cccs1	0	4	38*	.	-8
CCNC(=O)Nc1ccc2c(c1)C(=O)N(C)[C@H]1CC[C@H](CC(=O)NCc3ccccc3F)O[C@H]1CO2	.	.	.	-2	.
C[C@H](CO)N1C[C@H](C)[C@H](CN(C)Cc2ccc(C(F)(F)F)cc2)OCCCC[C@H](C)Oc2ccc(NS(=O)(=O)c3ccc(F)cc3)cc2C1=O	.	.	.	0	.
O=C(CSc1ccc(Cl)cc1)N1CCOCC1	15*	-11	-3	-3	5
Cc1csc(N/N=C/c2ccc(O)c([N+](=O)[O-])c2)n1	9.3*	-5	39*	0	1
CSc1ccc(/C=N/NC(=O)c2ccc(O)cc2)cc1	0	8	55*	.	0
c1ccc2[nH]c(-c3ccc4c(c3)OCO4)nc2c1	-2	20	4	2	.
Cc1ccc(-c2nc3ccccc3[nH]2)cc1NC(=O)c1ccco1	-9	1	-15	2	-6
O=C(C[C@@H]1C[C@@H]2c3cc(NC(=O)C4CCC4)ccc3O[C@@H]2[C@H](CO)O1)NCc1ccccc1F	.	.	.	-2	.
COc1cc(OC)cc(-c2c(-c3ccc(F)cc3)c3cc(-c4ccc(OC)nc4)ccc3n2C)c1	-1	5	4	-2	.
SMILES	FadD28 FP inh	Mtb FBA inh	GDH-TPI inh	BioA inh	SARS 3CLpro inh
COc1ccc(-c2ccc3c(c2)O[C@@H](CN(C)CC2CCOCC2)[C@H](C)CN([C@@H](C)CO)S3(=O)=O)cc1	.	.	.	-2	.
CCN(CC)c1ccc(C=Nc2ccc(C#N)cc2)c(O)c1	-2	-1	45*	-1	-2
Cc1onc(-c2ccccc2)c1C(=O)N/N=C/c1ccc(O)c([N+](=O)[O-])c1	0	-7	35*	-1	1
COc1cccc(C2=NOC(C(=O)Nc3cc(OC)c(OC)c(OC)c3)C2)c1 (stereo not given)	-3	-1	-1	0	-3
CSc1ccc(/C=N/NC(=O)c2ccccc2Cl)cc1	-1	8	72*	.	-1
CCCC(=O)Nc1ccc2c(c1)C(=O)N(C)C[C@@H](OC)[C@H](C)CN(C(=O)CN(C)C)[C@@H](C)CO2	.	.	.	2	.
CCCCOC(=O)c1sc2nc(C)cc(C)c2c1N	.	.	.	.	-1
CC(c1ccccc1)N1CCn2c(nc3cc(NC(=O)c4cccs4)ccc32)C1 (stereo not given)	-9	2	-1	14	0
CCN(CC)CCCN(Cc1cc2cc3c(cc2[nH]c1=O)OCO3)C(=S)NCc1ccco1	-2	24	12	.	-7
CC1(C)SC(=S)N(c2ccccc2)C1/[N+]([O-])=C/c1cccc([N+](=O)[O-])c1 (stereo not given)	0	3	1	-2	0
COc1ccc(NC(=O)Nc2ccc3c(c2)CC(=O)N([C@H](C)CO)C[C@H](C)[C@@H](CN(C)C)O3)cc1	.	.	.	1	.
Cn1c(CCc2ccc(N)cc2)nc2ccccc21	-3	0	-2	.	-2
NC(=S)N/N=C/c1ccccc1O	-2	5	15	-1	1
Nc1c(S(=O)(=O)c2ccccc2)c2nc3ccccc3nc2n1Cc1ccco1	-8	101*	46*	-2	-2
Cn1c(C(=O)NCCC2=CCCCC2)cc2c(=O)n3ccccc3nc21	0	114*	4	-2	-2
CC(C)NC(=O)N(C)C[C@@H]1Oc2ccc(NS(=O)(=O)c3ccc(F)cc3)cc2C(=O)N([C@@H](C)CO)C[C@H]1C	.	.	.	-1	.
O=C(C[C@H]1CC[C@@H](NC(=O)C2CC2)[C@H](CO)O1)Nc1ccccc1	.	.	.	-3	.
CCOCCC(=O)Nc1ccc2c(c1)c(=O)n(C)n2-c1ccccc1F	-4	181*	12	26	.
CC1=CN2C(=NC(=O)CC2(C)C(=O)N(CC(=O)NC2CCCC2)c2cc(C)cc(C)c2)C=C1 (stereo not given)	-1	144*	3	.	0
CCCN(C)C[C@@H]1OCCCC[C@H](C)Oc2ccc(NC(=O)Nc3ccc(C(F)(F)F)cc3)cc2C(=O)N([C@@H](C)CO)C[C@@H]1C	.	.	.	3	.
Cc1cc2[nH]c(=O)c(=O)[nH]c2cc1S(=O)(=O)NCC(C)c1ccccc1 (stereo not given)	-1	24	18	0	.
Nc1c(Cl)ncnc1N/N=C/c1ccc(O)cc1	-3	2	42*	.	4

Source: PubChem
